Screens from PubChem BioAssay.
The list is not random: actives were taken first. Their share in the collection is about 14%.
Cycloheximide cs: Cycloheximide Counterscreen for Small Molecule Inhibitors of Shiga Toxin; cell reporter, cycloheximide protein synthesis inhibition counterscreen; max response, %; hit rate 12% among 300,000; AID 2314, 2010; in the data active = max response mostly above about 13%, no sharp cut-off; inactive = mostly below about 14%; also: read at 38.3 µM for the half of the compounds with a filed dose; 0% is about no effect
Giardia FBPA inh: qHTS Assay for Inhibitors of Fructose-1,6-bisphosphate Aldolase from Giardia Lamblia | Potency, µM (doses to about 59.6 µM), without a hit: top-dose activity, negative = inhibition, hits mostly inhibitors | A8B2U2 | hit rate 0.71% among 290,000 | purified Giardia FBPA; also: potency is read from the fitted curve at half-maximal effect; % is scaled to controls: 0 for no effect and ±100 for the full control effect; nearly all actives have a fitted effect of over 55% in size
Target sequence (A8B2U2 whole entry, looked up): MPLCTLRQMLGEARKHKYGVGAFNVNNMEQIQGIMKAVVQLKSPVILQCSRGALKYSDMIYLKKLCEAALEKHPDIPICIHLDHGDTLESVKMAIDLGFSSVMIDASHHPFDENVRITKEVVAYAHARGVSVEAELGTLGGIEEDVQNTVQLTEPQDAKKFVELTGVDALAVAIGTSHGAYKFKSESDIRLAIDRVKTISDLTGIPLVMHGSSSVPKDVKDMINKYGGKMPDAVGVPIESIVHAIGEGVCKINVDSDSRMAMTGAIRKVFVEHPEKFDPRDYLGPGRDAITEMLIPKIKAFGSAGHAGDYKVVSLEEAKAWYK
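Giardia FBPA (40 nM reagent) was preincubated 10 min at RT with compound (up to 57.5 uM final), then substrate plus GAPDH/TPI/NAD/arsenate coupling system with diaphorase/resazurin was added; resorufin fluorescence (525/598 nm) was read after 20 min.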
NS1 function inh: qHTS Assay for Inhibitors of Influenza NS1 Protein Function; Potency, µM (highest dose often 46.1 µM), for inactives: top-dose activity, positive = more growth; hit rate 0.4% among 270,000; calls by dose curve; also: potency is read from the fitted curve at half-maximal effect; actives are rising curves; nearly all actives have a fitted effect of over 50% in size
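Recovery from NS1-induced slow growth read by OD600 in budding yeast switched to galactose assay medium (pH 6.0, -URA) at 1:100 dilution. Compound 23 nl per well; the matching strain lacking NS1 serves as control.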
LmPK inhibitor: qHTS Assay for Inhibitors of Leishmania Mexicana Pyruvate Kinase (LmPK) | Q27686 | purified LmPK, Kinase-Glo ATP luminescence, 1 h | hit rate 0.37% among 290,000 | Potency, µM (highest dose often 57.5 µM), without a hit: top-dose activity change, negative = inhibition, actives largely listed as inhibitors; also: potency is read from the fitted curve at half-maximal effect; % is scaled to controls: 0 for no effect and ±100 for the full control effect
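ATP generated from ADP (0.1 mM) and PEP (0.5 mM) by 0.1 nM LmPK over 1 h at room temperature (pH 7.2 imidazole buffer) was detected by coupled luciferase luminescence. Values were normalized to uninhibited and no-enzyme wells.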
Shiga inhibitor: A qHTS for Small Molecule Inhibitors of Shiga Toxin. Vero cells, Shiga toxin protein synthesis inhibition reporter. inhibition, % at 38.7 µM. hit rate 9.2% among 290,000; in the data active = inhibition mostly above about 28%, no sharp cut-off; inactive = mostly below about 43%; also: 0% is about no effect
An asterisk follows results filed as active; i = inactive; ? = inconclusive; . = no result shown; + = active, no number; [ ] = remark or other dose. Unless noted, calls follow the shape of the dose curve; as a rule, active = well fitted curve in the direction sought with a large enough effect; inconclusive = small, poorly fitted or top-dose-only effect, or another doubt; inactive = no such curve, though single readings can be large; an effect the other way counts as inactive or inconclusive.

SMILES	Cycloheximide cs	Giardia FBPA inh	NS1 function inh	LmPK inhibitor	Shiga inhibitor
CCOc1ccc(NC(=O)Nc2ccc(Cc3ccncc3)cc2)cc1	-5	6%	-6%	-1%	-26
Cc1ccnn1CC(=O)N/N=C/c1ccc2c(c1)OCO2	18*	3%	10%	0%	37
CCOC(=O)c1cnc(SC2CCc3ccccc3C2=O)nc1N (stereo unspecified)	33*	?	-66%	-3%	71*
O=C(Nc1ccccc1C(=O)Nc1ccc(Cl)cc1)c1cccnc1	-6	-4%	0%	-2%	-8
COC(=O)C(C(C)=O)C1c2ccccc2C=C(C)N1C(=O)OC (stereo unspecified)	.	0%[12.9 µM]	.	-7%[11.5 µM]	.
COc1ccc(Nc2ncnc3sccc23)cc1	31*	-5%	12%	2%	72*
NCC1CC2c3ccccc3C1c1ccccc12 (stereo unspecified)	-5	1%	6%	-3%	-4
CC1(C)Cc2ccccc2-c2nnc(-c3ccccc3)n21	6	0%	4%	-16%	-15
COc1ccccc1NC(=O)N(Cc1ccc2c(c1)OCO2)Cc1nc2ccccc2c(=O)[nH]1	-8	-1%	-2%	2%	-3
CCCn1nnnc1NCc1cccc(Cl)c1	0	-8%	8%	-2%	12
Cc1ccc(C(=O)Nc2cccc(Oc3ccccc3)c2)o1	30*	-7%	-134%	6%	34
CCCCOC(=O)c1ccc(NC(=O)c2nn(C)cc2Br)cc1	30*	-4%	4%	-4%	79*
COCCn1c(C)cc(/C=C2\NC(=S)N(C)C2=O)c1C	17*	?	6%	-1%	47*
COc1ccc(-c2cc3nnc(-c4ccccc4)nc3s2)cc1	50*	3%	-5%	-6%	+
CCOC(N)=O	.	5%	.	.	.
CS(=O)(=O)NN1C(=O)c2ccccc2NC1c1ccccc1 (stereo unspecified)	25*	4%	.	8%	34*
CCCCNC(=O)CN1C(=O)c2cccc(N)c2C1=O	6	6%	.	-1%	12
N#Cc1ccc(C(=O)Nc2ccn(-c3ccccc3)n2)cc1	-2	-2%	-13%	2%	-1
Cc1ccc(SCc2cn3c(C)cc(C)nc3n2)cc1	23*	-8%	-4%	0%	70*
CCOC(=O)N1CCN(c2cc(NCCC(=O)O)c3c4c(onc24)-c2ccccc2C3=O)CC1	5	5.6µM*	-8%	16µM*	8
N=C1S/C(=C\c2ccc(-c3cccc(Cl)c3)o2)C(=O)N1c1nccs1	9	23%	9%	-2%	10
COc1ccc(NC(=O)C2CCN(S(=O)(=O)c3c(C)nn(C)c3C)CC2)cc1	-3	-5%	-2%	2%	3
O=c1[nH]c(SCc2ccc(Cl)cc2)nc2[nH]ncc12	19*	1%	.	-3%	27
COCCCNCCCCOc1ccc(Br)cc1Cl	-5	-25%	7%	0%	-7
O=C(CSc1ncccn1)NCc1ccc(Cl)cc1	49*	-3%	-1%	-10%	73*
SMILES	Cycloheximide cs	Giardia FBPA inh	NS1 function inh	LmPK inhibitor	Shiga inhibitor
Cc1nnc(SCC(=O)NC2CCCCCC2)n1C	-1	-1%	22%	-2%	5
Cc1ccc(C2CC(=O)Oc3cc(C)c(Br)c(C)c32)cc1 (stereo unspecified)	6	1%[89.2 µM]	.	.	i
O=C1OC(Nc2ccc3ncccc3c2)c2ccccc21 (stereo unspecified)	27*	?	13%	9%	54*
Cc1cccc(-c2cc(C(=O)Nc3ccc4c(c3)OCCO4)c3ccccc3n2)c1	32*	-4%	13%	-5%	96*
COCC(=O)N1CCC[C@@]2(CCN(c3ccncc3)C2)C1	.	1%	.	.	.
COCCC(=O)N1CCC(Oc2ccc(C(=O)N3CCCCC3COC)cc2)CC1 (stereo unspecified)	1	.	-1%	6%	4
CCOC(=O)C1CSC(Cc2ccc(OCc3ccc([N+](=O)[O-])cc3)cc2)N1 (stereo unspecified)	.	-3%	.	.	.
Fc1ccc(F)c(C2=NNC(=NCC3CCCO3)SC2)c1 (stereo unspecified)	33*	-1%	3%	-2%	131*
CCSc1nnc(NC(=O)CCNS(=O)(=O)c2ccccc2F)s1	11	1%	-2%	0%	-5
CC(C)=CCCC1(C)C=Cc2c(c(C)cc3c2[nH]c2ccccc23)O1 (stereo unspecified)	.	-27%	.	.	.
O=C(Cn1cc2c(n1)CCCC2)N1CCCc2ccccc21	18*	-7%	-16%	1%	76*
COc1cc(/C=N/NC(=O)c2csc3c2CCCC3)ccc1OCCN1CCOCC1	26*	.	-5%	2%	26
CCC(=O)Nc1ccc(C(=O)Nc2cccnc2)cc1	15*	2%	-2%	-1%	37*
COc1ccc2c(c1)C(c1cccs1)=NNC(c1ccncc1)=N2	-4	0%	7%	1%	-14
COC(=O)[C@@]1(Cc2ccc(OC)cc2)[C@H]2c3cc(C(=O)N(C)C)n(Cc4nc5ccccc5[nH]4)c3C[C@H]2CN1C(=O)c1ccccc1	.	-8%	.	.	.
CC(C)CN(Cc1cc(=O)oc2cc(-c3ccccc3)c(O)cc12)CC(C)C	2	0%	22%	-2%	16
COc1ccc(-c2nc(Cn3c(SCc4ccc(C)cc4)nc4ccncc43)c(C)o2)cc1OC	48*	15%	10%	5%	101*
COCCCNC(=S)N/N=C/c1cccc(OC)c1O	42*	8%	1%	-8%	49*
Cc1ccc(NC(=O)Nc2cccs2)cc1	28*	-13%	3%	-30%	64*
NC(=O)c1ccccc1NC(=S)NC(=O)CCc1ccccc1	-2	4%	-13%	-2%	17
CN1CCN(c2ccccc2NC(=O)c2ccc3c(c2)OCCO3)CC1	-1	5%	-6%	-4%	11
COC(=O)c1ccc(NC(=O)c2ccc3nccnc3c2)cc1	11	-2%	-17%	-4%	43
CC(=O)Nc1ccc(N2CCCCC2)cc1	11	0%	3%	-4%	24
Clc1nc(-c2cccnc2)nc2scc(-c3ccccc3)c12	29*	5%	-7%	-4%	40*
COC(=O)c1sc(N2C(=O)C(O)=C(C(=O)c3ccc(C)o3)C2c2ccco2)nc1C (stereo unspecified)	-1	.	-5%	-6%	-16
SMILES	Cycloheximide cs	Giardia FBPA inh	NS1 function inh	LmPK inhibitor	Shiga inhibitor
O=C(CSc1nc(O)cc(=O)n1-c1ccccc1)Nc1nc2ccccc2s1	-1	10%	15%	4%	-3
COC(=O)C/C=C\[C@@H](C)[C@@H](/C=N\OC[C@@H](C)[C@H](OCc1ccccc1)C(C)C)NS(=O)(=O)c1ccc(C)cc1	.	0%[12.9 µM]	.	.	.
O=c1cnc2cnc(Oc3ccccc3)nc2n1C1CC1	.	-5%	.	.	.
O=C(O)Cn1c(=O)oc2cc(S(=O)(=O)NC3CCCCC3)ccc21	.	.	1%	.	.
COc1ccc(C(=O)Nc2nc3cc4c(cc3s2)OCCO4)c(OC)c1	24*	2%	-2%	2%	80*
CC(C)c1ccc(O)c(NC(=O)c2cncc(Br)c2)c1	19*	-1%	-3%	-1%	36*
O=S1(=O)NCC23CCC(CC21)O3 (stereo unspecified)	5	7%	.	.	-15
